Screening results deposited in PubChem by National Center for Advancing Translational Sciences (NCATS).
The list is not random: actives were taken first. Their share in the collection is about 2.4%.
Pol beta inh: blocks human DNA polymerase beta activity; Pol beta primer extension/strand displacement, fluorescence kinetic; 340,000 tested, 1.3% active; Potency, µM (titrated, usually from 114 µM), most hits filed as inhibitors; AID 485314; P06746
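Kinetic readout of DNA synthesis with strand displacement by Pol beta. Compound and 10 nM enzyme sit 15 min at room temperature; 50 nM substrate starts the reaction, read immediately and at 10 min.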
GLS inhibitor: blocks human kidney-isoform glutaminase activity; GLS enzymatic activity, qHTS titration; O94925; Potency, µM (series often up to 45.5 µM), usual class: inhibitors; 410,000 tested, 0.21% active
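Enzyme dispensed in phosphate buffer (45 mM, pH 8.2, 0.02% Tween-20), compounds pinned in, then 1 mM L-glutamine solution and the glutamate oxidase–HRP–Amplex Red mix added; fluorescence read immediately and again after 30 min at room temperature.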
Pol iota inh: DNA polymerase iota (human) inhibition. Q9UNA4. Pol iota fluorescent replication assay, 10 min. Potency, µM (doses to about 115 µM), hits mostly inhibitors. 390,000 tested, 1% active. AID 588590
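Pol iota at 10 nM preincubated 15 min with compounds at room temperature; reaction started with fluorescent substrate, 50 nM final. Fluorescence read kinetically at 0 and 10 min; buffer-only wells as negative control.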
APE1 inh: inhibitors of human APE1 endonuclease; P27695; recombinant APE1, TAMRA/BHQ-2 abasic DNA cleavage fluorescence; Potency, µM (series often up to 65.8 µM), usual class: inhibitors; 350,000 tested, 0.35% active; AID 2517; further: nearly all actives have a fitted effect of over 55% in size
Target sequence (P27695 whole entry, looked up): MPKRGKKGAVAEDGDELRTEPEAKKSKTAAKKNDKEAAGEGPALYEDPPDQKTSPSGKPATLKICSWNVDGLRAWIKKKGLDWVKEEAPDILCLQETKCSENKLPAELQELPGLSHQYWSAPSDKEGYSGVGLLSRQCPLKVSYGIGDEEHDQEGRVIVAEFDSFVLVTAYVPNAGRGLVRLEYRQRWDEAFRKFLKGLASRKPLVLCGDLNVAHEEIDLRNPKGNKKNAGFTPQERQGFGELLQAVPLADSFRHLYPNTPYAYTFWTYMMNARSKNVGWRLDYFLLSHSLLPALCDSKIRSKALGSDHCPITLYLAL
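Kinetic fluorescence read (525 ex/598 em nm, three reads 60 s apart) of AP-site incision; signal = third minus first read. Enzyme 0.75 nM, dual-labelled THF duplex 50 nM, compound preincubation 15 min RT.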
Pol kappa inh-1: DNA polymerase kappa (human) inhibition; Q9UBT6; purified Pol kappa, fluorescent DNA synthesis assay, 10 min; Potency, µM (titrated, usually from 107 µM), hits mostly inhibitors; 400,000 tested, 0.53% active; AID 588579
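10 nM Pol kappa preincubated 15 min at room temperature with compounds, then reaction started with substrate at 50 nM final. Fluorescence read kinetically at 0 and 10 min; buffer-only wells served as negative control.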
Pol eta inh-1: DNA polymerase eta (human) inhibition; Q9Y253; recombinant Pol eta, fluorescent DNA replication assay; Potency, µM (series often up to 114 µM), most hits filed as inhibitors; 390,000 tested, 1.2% active; AID 588591
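Pol eta at 10 nM preincubated with compounds 15 min at room temperature; reaction started with fluorescent substrate (50 nM final) and read kinetically at 0 and 10 min.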
Pol kappa inh-2: Pol kappa (human) inhibition, cherry-pick confirmation; shares compounds with Pol eta inh-1; purified Pol-kappa, fluorescent strand-displacement substrate; Potency, µM, most hits filed as inhibitors; 920 tested, 76% active; AID 720501
Pol eta inh-2: Pol eta (human) inhibition, cherry-pick confirmation | shares compounds with Pol eta inh-1 | Pol eta primer extension, TAMRA/BHQ fluorescence, 10 min | Potency, µM, usual class: inhibitors | 2,600 tested, 64% active | AID 720502
Of the large screens only hits and unclear results are named; the others gave an inactive call (follow-up assays come after a bar, where shown); ! = not active in a repeat. The call rests on the fitted dose curve; in most records, active means well fitted curve in the direction sought with a large enough effect; inconclusive means small, poorly fitted or top-dose-only effect, or another doubt; inactive means no such curve, though single readings can be large; an effect the other way counts as inactive or inconclusive.

CC(=O)Nc1ccc(NC(=S)NC(=O)/C=C/c2ccco2)cc1	Pol iota inh inconclusive, Pol kappa inh-1 44.7µM, Pol eta inh-1 28.2µM | Pol eta inh-2 60.1
CNc1ccc(Br)cc(C(=O)/C=C/c2ccc3c(c2)OCO3)c1=O	Pol beta inh 20µM, Pol iota inh 3.16µM, APE1 inh inconclusive, Pol kappa inh-1 35.5µM, Pol eta inh-1 10µM | Pol eta inh-2 inconclusive
COc1ccc(-n2nc3c(N4CCC(C(=O)NCc5cccc(C)c5)CC4)nnc(C)c3c2C)cc1	Pol beta inh inconclusive, Pol iota inh inconclusive
CC(C)CCN(CC(=O)NCc1ccc(F)cc1)S(=O)(=O)c1ccccc1F	none
CC(=O)N1CCc2c(sc(NC(=O)c3ccc([N+](=O)[O-])o3)c2C#N)C1	Pol beta inh inconclusive, Pol iota inh inconclusive, APE1 inh inconclusive, Pol kappa inh-1 inconclusive, Pol eta inh-1 20µM | Pol eta inh-2 inconclusive
CC(C)(C=O)C1=CC(=O)c2ccccc2C1=O	GLS inhibitor inconclusive, Pol iota inh inconclusive, Pol eta inh-1 inconclusive
c1cn(-c2ncnc3ccc(-c4ccoc4)cc23)cn1	none (no result: Pol beta inh, GLS inhibitor, Pol iota inh, Pol eta inh-1)
COc1cc(/C=C2/C(=O)c3cccc([N+](=O)[O-])c3C2=O)c(Br)cc1O	Pol beta inh 39.8µM, GLS inhibitor inconclusive, Pol iota inh 25.1µM, APE1 inh inconclusive, Pol eta inh-1 25.1µM | Pol eta inh-2 47.8
CCOc1cc(/C=C(\C#N)c2nc3ccccc3[nH]2)ccc1OC(C)C(=O)O (stereo unspecified)	none
COC1=CC(=Cc2c(N)n3nc(CC(=O)N4CCOCC4)sc3nc2=O)C=C(OC)C1=O	Pol beta inh inconclusive, Pol iota inh 22.4µM, Pol kappa inh-1 79.4µM, Pol eta inh-1 20µM | Pol eta inh-2 inconclusive
Cc1oc2c(cc(NS(=O)(=O)c3ccc(C(C)C)cc3)c3ccccc32)c1C(=O)O	Pol beta inh 50µM!, GLS inhibitor inconclusive, Pol iota inh inconclusive, Pol kappa inh-1 inconclusive, Pol eta inh-1 45µM | Pol kappa inh-2 inconclusive | Pol eta inh-2 inconclusive
CCn1cc(C(=O)O)c(=O)c2cc(F)c(N3CCN(S(=O)(=O)c4ccc(Br)cc4)CC3)cc21	none (no result: GLS inhibitor, Pol iota inh, Pol kappa inh-1, Pol eta inh-1)
CC1C(=O)Nc2ccc(S(=O)(=O)NCc3ccc(N(C)C)cc3)cc2NC1=O (stereo unspecified)	Pol eta inh-1 inconclusive (no result: APE1 inh) | Pol eta inh-2 inconclusive
O=C(c1ccccc1)c1ccc2nc(-c3ccco3)c(-c3ccco3)nc2c1	Pol beta inh 8.91µM, GLS inhibitor inconclusive, Pol iota inh 3.98µM, APE1 inh inconclusive, Pol kappa inh-1 25.1µM, Pol eta inh-1 12.6µM | Pol kappa inh-2 inconclusive | Pol eta inh-2 inconclusive
CC(=O)NCCNC(=O)c1ccc(CSc2ccc(Cl)cc2)cc1	none
C/C(=N/NC(=O)CSc1nc2ccccc2s1)c1ccncc1	none
CCCC(=O)NCCc1cc2ccc(OC)cc2[nH]c1=O	none
Cc1ccc(C(=O)c2coc3cc([N+](=O)[O-])c(O)c([N+](=O)[O-])c23)cc1	Pol beta inh 20µM, Pol iota inh inconclusive, Pol kappa inh-1 inconclusive, Pol eta inh-1 20µM | Pol kappa inh-2 inconclusive
Cc1cccc(C(=O)N2CCCC(c3nc(-c4ccc(F)cc4)no3)C2)c1 (stereo unspecified)	none
COc1ccc(N2Cc3cccc(C(=O)Nc4ccc(Cl)cc4)c3C2=O)cc1	Pol beta inh 12.6µM, Pol iota inh inconclusive, Pol eta inh-1 inconclusive (no result: APE1 inh) | Pol kappa inh-2 inconclusive | Pol eta inh-2 inconclusive
O=C(Nc1ccc(C(=O)N2CCN(c3ccccn3)CC2)cc1)c1ccc(Br)o1	Pol iota inh inconclusive (no result: Pol beta inh)
Cc1ccc(/C=N/Nc2ccc(Cl)c(C(=O)O)c2)s1	Pol eta inh-1 inconclusive
CC1(C)Cc2c(sc(NC(=O)c3ccccc3)c2C(=O)O)CO1	none
O=C(Nc1nc(-c2cccs2)cs1)c1ccco1	Pol iota inh inconclusive
